How the values were obtained:
Experiment in all cases: log2 ratio of Biotin-Ahx-Ub-VS probe labelling (fragment/DMSO); higher = less target engagement (more negative = stronger competition), active = hit call of the paper (q ≤ 0.05, log2 ratio ≤ -1)
Conditions in all cases: compound concentration: 200 uM; treatment time: 3 h
USP42 = target: T1, USP42 (UniProt Q9H9J4)
T1 sequence (whole entry): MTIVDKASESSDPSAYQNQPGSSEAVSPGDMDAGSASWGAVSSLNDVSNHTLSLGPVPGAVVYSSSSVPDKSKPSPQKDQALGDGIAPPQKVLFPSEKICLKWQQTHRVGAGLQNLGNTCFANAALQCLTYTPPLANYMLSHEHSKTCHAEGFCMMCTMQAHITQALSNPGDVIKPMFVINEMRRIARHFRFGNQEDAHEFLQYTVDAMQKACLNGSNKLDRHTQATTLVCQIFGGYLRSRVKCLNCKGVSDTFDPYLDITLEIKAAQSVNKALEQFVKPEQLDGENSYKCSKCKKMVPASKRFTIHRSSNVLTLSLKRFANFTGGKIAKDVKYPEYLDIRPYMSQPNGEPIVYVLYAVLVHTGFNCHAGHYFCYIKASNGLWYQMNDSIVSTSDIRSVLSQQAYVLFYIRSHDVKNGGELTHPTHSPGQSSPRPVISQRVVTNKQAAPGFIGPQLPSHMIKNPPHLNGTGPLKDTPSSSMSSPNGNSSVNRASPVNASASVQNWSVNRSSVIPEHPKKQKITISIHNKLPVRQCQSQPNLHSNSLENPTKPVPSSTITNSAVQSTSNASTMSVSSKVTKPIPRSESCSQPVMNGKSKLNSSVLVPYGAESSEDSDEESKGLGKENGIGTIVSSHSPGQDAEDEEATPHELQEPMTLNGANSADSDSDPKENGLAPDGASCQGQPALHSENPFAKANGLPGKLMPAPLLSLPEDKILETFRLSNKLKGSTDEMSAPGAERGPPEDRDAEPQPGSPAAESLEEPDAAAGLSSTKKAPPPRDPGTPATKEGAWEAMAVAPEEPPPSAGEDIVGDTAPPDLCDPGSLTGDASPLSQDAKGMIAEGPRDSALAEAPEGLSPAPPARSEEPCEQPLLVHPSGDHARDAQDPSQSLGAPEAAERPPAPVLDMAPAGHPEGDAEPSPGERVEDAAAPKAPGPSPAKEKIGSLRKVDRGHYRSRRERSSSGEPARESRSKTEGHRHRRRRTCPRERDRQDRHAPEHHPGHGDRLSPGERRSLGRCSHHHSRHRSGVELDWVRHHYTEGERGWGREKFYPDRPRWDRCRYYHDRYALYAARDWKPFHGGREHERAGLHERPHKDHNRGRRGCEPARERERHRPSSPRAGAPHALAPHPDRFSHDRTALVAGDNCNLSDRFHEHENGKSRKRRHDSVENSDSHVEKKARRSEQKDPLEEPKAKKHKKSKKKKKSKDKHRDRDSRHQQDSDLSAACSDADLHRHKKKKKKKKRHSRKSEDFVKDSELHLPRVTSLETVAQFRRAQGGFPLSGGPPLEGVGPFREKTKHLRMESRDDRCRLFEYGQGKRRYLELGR
In short: (§1)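 HEK293T lysate (495 µg per sample, in Tris/CHAPS/IGEPAL buffer with protease inhibitors) was exposed in triplicate for 3 h to fragment at 200 µM or to vehicle, then to Biotin-Ahx-Ub-VS at 0.5 µM final for 1 h. Labelled DUBs were enriched on NeutrAvidin, digested with LysC and trypsin, and analysed by diaPASEF LC-MS/MS. Spectronaut label-free quantities were normalised to the global median, and values are average log2 ratios of fragment over vehicle from an unpaired t-test. Only proteins with ≥2 unique peptides were used.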

USP46 = USP46 (UniProt P62068)
USP46, sequence (P62068 whole entry): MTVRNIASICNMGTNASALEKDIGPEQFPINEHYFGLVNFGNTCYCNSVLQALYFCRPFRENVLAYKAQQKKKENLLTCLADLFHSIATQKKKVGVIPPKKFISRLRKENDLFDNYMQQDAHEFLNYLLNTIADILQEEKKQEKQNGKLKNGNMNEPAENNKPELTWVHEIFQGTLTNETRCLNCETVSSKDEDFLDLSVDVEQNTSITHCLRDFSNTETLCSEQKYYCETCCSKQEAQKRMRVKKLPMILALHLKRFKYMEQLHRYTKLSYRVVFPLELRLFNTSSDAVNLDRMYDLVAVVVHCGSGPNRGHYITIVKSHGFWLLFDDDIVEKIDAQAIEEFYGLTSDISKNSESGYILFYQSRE
In short: as §1

USP47 = target: T2, USP47 (UniProt Q96K76)
T2 sequence (whole entry): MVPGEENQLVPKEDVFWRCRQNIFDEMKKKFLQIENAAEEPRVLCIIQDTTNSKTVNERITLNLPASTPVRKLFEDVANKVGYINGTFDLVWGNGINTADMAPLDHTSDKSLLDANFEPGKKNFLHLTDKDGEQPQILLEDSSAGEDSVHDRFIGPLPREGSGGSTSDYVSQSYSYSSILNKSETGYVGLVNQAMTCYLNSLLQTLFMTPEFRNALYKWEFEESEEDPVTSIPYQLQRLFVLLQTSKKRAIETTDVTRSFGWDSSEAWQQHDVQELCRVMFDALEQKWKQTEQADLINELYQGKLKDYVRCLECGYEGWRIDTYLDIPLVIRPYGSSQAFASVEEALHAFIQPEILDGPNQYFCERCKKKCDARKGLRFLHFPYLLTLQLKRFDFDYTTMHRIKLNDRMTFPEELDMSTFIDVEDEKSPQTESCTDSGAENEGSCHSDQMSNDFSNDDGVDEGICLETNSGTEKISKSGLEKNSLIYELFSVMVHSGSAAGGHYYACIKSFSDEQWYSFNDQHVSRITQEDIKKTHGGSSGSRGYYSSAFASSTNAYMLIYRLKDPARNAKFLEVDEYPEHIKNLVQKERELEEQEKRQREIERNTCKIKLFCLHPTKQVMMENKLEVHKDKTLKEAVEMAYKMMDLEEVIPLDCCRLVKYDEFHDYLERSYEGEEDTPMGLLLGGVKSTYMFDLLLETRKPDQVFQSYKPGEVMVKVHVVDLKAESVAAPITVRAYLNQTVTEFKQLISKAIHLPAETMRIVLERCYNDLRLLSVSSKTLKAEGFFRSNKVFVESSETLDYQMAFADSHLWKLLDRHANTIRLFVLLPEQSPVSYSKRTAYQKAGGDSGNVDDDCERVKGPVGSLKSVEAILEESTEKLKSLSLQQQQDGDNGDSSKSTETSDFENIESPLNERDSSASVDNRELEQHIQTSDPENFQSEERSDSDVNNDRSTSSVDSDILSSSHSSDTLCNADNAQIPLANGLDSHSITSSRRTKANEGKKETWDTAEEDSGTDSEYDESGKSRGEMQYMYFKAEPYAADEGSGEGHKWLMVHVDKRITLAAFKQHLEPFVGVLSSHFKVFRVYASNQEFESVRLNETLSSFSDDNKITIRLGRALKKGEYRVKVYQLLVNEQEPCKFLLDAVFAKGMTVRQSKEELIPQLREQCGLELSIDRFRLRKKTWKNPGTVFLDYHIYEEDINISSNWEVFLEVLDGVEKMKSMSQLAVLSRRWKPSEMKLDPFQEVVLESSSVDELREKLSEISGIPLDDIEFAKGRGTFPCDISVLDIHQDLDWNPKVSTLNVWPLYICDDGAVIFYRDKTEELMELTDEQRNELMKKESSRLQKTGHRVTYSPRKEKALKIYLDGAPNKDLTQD
In short: as §1

USP48 = target: T3, USP48 (UniProt Q86UV5)
T3 sequence (whole entry): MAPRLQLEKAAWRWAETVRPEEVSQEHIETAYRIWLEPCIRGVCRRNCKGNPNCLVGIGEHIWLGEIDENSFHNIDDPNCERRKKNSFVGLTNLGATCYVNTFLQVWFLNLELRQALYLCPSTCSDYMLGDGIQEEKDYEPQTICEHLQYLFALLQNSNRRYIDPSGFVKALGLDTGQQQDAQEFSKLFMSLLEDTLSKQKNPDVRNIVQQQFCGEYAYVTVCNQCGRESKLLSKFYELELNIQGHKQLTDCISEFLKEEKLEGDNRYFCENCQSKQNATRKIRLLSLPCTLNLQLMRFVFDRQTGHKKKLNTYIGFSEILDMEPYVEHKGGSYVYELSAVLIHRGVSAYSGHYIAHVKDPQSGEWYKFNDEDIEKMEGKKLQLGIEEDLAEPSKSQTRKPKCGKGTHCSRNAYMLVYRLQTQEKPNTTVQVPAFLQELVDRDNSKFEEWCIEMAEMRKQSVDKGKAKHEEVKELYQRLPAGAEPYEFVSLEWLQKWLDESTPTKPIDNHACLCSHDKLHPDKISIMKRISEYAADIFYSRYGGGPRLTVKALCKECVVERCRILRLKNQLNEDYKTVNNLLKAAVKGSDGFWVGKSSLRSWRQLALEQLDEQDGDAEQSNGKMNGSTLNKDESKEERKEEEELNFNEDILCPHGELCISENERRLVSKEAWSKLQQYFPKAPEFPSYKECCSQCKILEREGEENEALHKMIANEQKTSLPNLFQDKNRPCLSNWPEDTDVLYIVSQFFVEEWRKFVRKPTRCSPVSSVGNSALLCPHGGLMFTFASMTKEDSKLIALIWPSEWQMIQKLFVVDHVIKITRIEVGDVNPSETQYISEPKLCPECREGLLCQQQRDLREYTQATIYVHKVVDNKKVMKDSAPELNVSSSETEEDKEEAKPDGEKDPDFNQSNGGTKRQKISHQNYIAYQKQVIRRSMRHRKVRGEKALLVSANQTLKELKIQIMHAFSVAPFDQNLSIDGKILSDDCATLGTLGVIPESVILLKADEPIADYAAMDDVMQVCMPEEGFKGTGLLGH
In short: as §1

USP5 = target: T4, USP5 (UniProt P45974)
T4 sequence (whole entry): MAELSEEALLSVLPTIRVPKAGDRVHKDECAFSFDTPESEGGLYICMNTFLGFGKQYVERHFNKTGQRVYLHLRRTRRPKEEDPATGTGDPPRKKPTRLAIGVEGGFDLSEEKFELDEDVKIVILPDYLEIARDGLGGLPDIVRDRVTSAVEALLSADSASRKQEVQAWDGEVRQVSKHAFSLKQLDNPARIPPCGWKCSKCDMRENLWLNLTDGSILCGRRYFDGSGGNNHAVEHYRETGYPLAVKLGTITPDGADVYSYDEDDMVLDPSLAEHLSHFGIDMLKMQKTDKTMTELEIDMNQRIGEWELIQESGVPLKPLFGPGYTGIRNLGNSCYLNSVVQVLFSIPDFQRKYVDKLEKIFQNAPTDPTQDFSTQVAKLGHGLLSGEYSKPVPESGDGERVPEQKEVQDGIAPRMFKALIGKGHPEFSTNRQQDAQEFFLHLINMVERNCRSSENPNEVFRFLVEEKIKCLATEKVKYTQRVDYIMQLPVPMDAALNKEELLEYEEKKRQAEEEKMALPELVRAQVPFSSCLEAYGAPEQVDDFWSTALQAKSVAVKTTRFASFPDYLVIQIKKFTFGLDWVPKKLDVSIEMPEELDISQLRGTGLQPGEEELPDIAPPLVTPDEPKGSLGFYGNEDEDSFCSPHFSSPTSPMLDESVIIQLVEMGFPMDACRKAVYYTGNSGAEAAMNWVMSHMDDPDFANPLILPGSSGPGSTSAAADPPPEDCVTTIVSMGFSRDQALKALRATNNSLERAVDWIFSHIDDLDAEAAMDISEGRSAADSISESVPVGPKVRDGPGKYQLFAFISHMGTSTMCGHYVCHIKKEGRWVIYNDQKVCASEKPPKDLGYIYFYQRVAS
In short: as §1

USP54 = USP54 (UniProt Q70EL1)
USP54, sequence (Q70EL1 whole entry): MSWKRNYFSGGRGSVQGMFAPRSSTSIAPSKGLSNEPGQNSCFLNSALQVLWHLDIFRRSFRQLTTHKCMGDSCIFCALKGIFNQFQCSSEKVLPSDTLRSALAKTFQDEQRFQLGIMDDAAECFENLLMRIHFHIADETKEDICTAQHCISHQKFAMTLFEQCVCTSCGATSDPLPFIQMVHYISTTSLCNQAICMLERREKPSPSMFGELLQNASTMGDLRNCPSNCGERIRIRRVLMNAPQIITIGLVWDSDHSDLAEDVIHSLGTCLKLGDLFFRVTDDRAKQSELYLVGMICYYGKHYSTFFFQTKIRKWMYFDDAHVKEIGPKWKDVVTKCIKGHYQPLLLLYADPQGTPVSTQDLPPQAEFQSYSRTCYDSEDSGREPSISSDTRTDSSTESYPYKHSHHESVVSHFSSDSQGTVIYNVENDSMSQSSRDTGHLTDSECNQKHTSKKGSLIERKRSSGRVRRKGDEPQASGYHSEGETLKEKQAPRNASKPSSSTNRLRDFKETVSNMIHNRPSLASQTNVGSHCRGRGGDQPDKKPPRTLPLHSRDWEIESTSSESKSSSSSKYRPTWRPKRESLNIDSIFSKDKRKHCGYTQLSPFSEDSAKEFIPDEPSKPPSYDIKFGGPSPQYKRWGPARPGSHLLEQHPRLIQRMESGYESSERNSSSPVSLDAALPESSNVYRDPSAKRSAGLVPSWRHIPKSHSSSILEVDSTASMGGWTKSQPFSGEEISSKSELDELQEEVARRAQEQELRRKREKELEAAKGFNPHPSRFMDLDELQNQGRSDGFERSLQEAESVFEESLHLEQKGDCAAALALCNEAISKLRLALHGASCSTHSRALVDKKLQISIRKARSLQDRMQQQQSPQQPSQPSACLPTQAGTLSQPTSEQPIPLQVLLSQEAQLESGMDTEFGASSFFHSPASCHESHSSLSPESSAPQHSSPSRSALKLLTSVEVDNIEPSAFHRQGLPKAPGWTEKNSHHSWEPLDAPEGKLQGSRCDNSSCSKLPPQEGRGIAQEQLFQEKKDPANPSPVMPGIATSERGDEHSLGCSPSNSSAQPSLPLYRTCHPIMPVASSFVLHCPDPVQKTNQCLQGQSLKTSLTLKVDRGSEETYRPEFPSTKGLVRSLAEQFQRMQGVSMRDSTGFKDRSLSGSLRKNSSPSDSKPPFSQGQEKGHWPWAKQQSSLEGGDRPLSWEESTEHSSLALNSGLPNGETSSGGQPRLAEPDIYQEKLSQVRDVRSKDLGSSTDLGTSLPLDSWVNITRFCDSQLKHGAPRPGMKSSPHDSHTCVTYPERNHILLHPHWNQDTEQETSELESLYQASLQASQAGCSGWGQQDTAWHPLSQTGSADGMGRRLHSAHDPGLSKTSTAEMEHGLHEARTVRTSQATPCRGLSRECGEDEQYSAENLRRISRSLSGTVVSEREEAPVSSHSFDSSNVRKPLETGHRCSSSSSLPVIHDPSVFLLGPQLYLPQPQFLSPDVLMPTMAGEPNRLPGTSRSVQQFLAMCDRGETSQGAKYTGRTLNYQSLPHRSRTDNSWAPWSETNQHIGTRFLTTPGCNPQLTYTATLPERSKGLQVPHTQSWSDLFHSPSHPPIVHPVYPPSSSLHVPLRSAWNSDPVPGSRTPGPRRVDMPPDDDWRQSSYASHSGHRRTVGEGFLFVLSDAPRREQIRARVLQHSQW
In short: as §1

USP7 = USP7 (UniProt Q93009)
USP7, sequence (Q93009 whole entry, looked up): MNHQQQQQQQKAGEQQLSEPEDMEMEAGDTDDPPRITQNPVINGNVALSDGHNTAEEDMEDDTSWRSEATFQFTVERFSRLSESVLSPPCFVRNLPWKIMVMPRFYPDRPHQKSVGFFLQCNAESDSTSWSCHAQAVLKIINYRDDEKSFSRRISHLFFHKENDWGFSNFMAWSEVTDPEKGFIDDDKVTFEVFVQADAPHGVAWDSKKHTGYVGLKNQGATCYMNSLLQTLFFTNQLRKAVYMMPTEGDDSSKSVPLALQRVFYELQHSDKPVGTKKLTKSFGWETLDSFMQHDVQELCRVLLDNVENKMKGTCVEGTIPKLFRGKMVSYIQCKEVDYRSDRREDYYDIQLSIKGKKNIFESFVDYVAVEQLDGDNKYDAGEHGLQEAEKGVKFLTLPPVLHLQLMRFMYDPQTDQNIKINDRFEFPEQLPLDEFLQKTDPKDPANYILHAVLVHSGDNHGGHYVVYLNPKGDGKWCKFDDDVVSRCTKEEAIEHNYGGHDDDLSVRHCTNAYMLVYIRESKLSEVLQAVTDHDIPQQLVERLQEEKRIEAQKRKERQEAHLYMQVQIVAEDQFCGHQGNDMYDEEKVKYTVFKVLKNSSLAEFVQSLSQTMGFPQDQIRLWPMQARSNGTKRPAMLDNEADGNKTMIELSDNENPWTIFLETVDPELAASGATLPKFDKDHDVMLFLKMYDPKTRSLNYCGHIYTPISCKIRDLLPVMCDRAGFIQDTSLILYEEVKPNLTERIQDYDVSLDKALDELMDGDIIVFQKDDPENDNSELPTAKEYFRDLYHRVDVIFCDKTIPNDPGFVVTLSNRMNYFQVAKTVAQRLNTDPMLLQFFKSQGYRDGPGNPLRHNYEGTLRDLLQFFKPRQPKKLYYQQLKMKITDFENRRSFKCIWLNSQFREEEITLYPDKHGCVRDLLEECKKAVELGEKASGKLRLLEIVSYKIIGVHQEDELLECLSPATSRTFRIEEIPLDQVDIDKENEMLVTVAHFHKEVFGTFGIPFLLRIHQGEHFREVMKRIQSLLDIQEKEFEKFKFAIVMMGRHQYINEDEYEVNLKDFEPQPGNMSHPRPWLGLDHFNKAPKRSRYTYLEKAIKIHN
In short: as §1

USP8 = target: T5, USP8 (UniProt P40818)
T5 sequence (whole entry): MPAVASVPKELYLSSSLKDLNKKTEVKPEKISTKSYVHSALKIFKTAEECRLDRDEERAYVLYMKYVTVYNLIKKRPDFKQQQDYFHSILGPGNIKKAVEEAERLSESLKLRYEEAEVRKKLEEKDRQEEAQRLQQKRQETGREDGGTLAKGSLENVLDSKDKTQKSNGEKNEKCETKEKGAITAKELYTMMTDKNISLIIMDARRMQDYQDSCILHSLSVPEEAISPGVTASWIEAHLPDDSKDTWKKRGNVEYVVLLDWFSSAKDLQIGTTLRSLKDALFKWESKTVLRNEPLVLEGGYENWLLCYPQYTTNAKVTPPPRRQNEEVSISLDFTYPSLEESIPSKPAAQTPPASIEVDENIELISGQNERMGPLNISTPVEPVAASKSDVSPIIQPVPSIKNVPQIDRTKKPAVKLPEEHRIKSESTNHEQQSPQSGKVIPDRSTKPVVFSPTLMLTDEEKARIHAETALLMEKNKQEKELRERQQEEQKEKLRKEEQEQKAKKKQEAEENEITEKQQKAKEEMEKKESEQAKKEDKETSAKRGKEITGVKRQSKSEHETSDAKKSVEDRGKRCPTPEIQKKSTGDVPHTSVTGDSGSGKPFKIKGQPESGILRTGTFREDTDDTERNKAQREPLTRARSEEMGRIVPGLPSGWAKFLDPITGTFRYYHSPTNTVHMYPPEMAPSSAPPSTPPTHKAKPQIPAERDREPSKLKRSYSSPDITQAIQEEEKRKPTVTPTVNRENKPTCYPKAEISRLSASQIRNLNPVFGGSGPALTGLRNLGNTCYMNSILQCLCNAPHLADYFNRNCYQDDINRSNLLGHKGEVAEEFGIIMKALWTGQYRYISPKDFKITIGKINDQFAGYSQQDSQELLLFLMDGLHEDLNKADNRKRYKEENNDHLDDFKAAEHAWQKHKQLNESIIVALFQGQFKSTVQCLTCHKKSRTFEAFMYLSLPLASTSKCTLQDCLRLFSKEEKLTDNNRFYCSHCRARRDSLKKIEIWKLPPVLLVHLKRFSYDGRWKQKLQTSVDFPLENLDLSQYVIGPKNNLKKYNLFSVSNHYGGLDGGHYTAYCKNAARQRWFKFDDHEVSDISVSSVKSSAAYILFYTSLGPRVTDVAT
In short: as §1

Measured: log2 ratio of Biotin-Ahx-Ub-VS probe labelling

CN1c2ccccc2C(NC(=O)CCl)CS1(=O)=O (stereo not drawn)
inactive: USP42 -0.0975 | USP46 0.0351 | USP47 -0.132 | USP48 -0.464 | USP5 0.146 | USP54 0.66 | USP7 -0.369 | USP8 -0.341

From the supplement of paper PMC11732987, “Enantioselective OTUD7B fragment discovery through chemoproteomics screening and high-throughput optimisation” (Communications Chemistry, 2025)
